“And” between values parts separate entries of the source, which are not always exact repeats. Identical values can stand only once. Out of some 420,000 compounds screened, about 50,000 (12%) were called active. Another 26% or so got no clear call; they are omitted. Calls come from the whole dose curve; as a rule, active = well fitted inhibition curve with a large enough effect; inconclusive = small, poorly fitted or top-dose-only effect; inactive = flat fitted curve, though single readings scatter. The sample as a whole holds a higher share of actives than the screen did. Where a structure was tested more than once in an assay, its records may differ in their call.
Assay: qHTS for Inhibitors of human tyrosyl-DNA phosphodiesterase 1 (TDP1): qHTS in cells in presence of CPT; note: nearly all actives have a fitted effect of over 55% in size
Details: chicken DT40 Tdp1-/-;hTDP1 cells + 20 nM CPT, ATP luminescence, 48 h; series mostly up to 46.2 µM; activity change, negative = growth inhibition: at the top concentration
Procedure, shortened: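 Chicken DT40 Tdp1-/- cells stably complemented with human TDP1 were seeded at 400 cells/well in medium containing 20 nM camptothecin, exposed to pin-transferred compounds, and grown at 37 °C for at least 48 hr. Viability was read as ATP luminescence.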
% is set by controls: 0 for no effect and ±100 for the full control effect; potency is the fitted concentration of half-maximal effect.

Compound	activity change, negative = growth inhibition	Potency
CCOC(=O)C1=C(CNC2CCCCC2)NC(=O)NC1c1cc(C)ccc1C (centres undefined)	–	25.9 µM (active)
Cc1ccc(S(=O)(=O)CCC(=O)OCc2ccccc2)cc1	7.5% (inactive)	–
CCOC(=O)c1c(C)[nH]c(C(=O)OCC(=O)c2ccc(OC)cc2OC)c1C	-17.3% (inactive)	–
CC(C)NS(=O)(=O)c1ccc(CCC(=O)N2CCOCC2)cc1	0.0285% (inactive)	–
C#CC(C)(C)NC(=O)c1cnc(-c2ccccc2)nc1-c1ccccc1	-19.4% (inactive)	–
CCN(C(=O)COC(=O)c1cc(S(=O)(=O)N2CCc3ccccc32)ccc1OC)C1CCS(=O)(=O)C1 (centres undefined)	1.42% (inactive)	–
Cc1cc(-c2ccccc2)nc(N2CCC(C(=O)NC34CC5CC(CC(C5)C3)C4)CC2)n1	-20% (inactive)	–
CCc1cc2c(SCC(=O)Nc3ncc(Cl)c(C)c3Cl)ncnc2s1	-29.6% (inactive)	–
COc1ccccc1N1CC(C(=O)Nc2ccc(S(=O)(=O)N3CCOCC3)cc2)CC1=O (centres undefined)	-22% (inactive)	–
CCOc1cc(C(=O)Nc2c(C)ccc3nsnc23)cc(OCC)c1OCC	-8.86% (inactive)	–
Nc1ncc(S(=O)(=O)Nc2ccc(OC(F)(F)F)cc2)cn1	1.29% (inactive)	–
CC1=CC(=NNS(=O)(=O)c2ccc([N+](=O)[O-])cc2)CC(C)(C)C1	-24.4% (inactive)	–
COc1cccc(CNC(=O)[C@@H]2CCCN2C(=O)[C@@H]2CCCN2C(=O)c2ccccc2)c1	-27.4% (inactive)	–
COc1cc(C(=O)OCC(=O)N(CC(C)C)C2CCS(=O)(=O)C2)ccc1OCC(C)C (centres undefined)	-4.05% (inactive)	–
CCCOc1cc(C)c(S(=O)(=O)n2nnc3ccccc32)cc1C	2.86% (inactive)	–
Cc1ccc(C)c(NC(=O)COC(=O)c2nn(C)c(=O)c3ccccc23)c1	0.793% (inactive)	–
COc1ccc(-c2ccc(CCC(=O)O)n2-c2ccc(O)cc2)cc1	-13.8% (inactive)	–
CCOc1ccc(N/C(N)=N/c2nc(C)c(C)c(=O)[nH]2)cc1	-2.74% (inactive)	–
COc1ccc(CNC(=O)CN2CCC(n3nnc4cc(F)ccc43)CC2)cc1	6.39% (inactive)	–
Cc1ccc(C(=O)Nc2nnc(-c3ccncc3)s2)o1	-12.2% (inactive)	–
CCCC(=O)Nc1ncnc2c1ncn2[C@@H]1O[C@@H]2OP(=O)(O)OC[C@H]2[C@H]1OC(=O)CCC	3.57% (inactive)	–
Cc1ccc2c(=O)c(C(=O)c3ccc(F)cc3)cn(CC(=O)NC3CCCCC3)c2n1	-17.8% (inactive)	–
O=C(NCCCNC(=O)c1ccccc1Cl)c1cnccn1	14.9% (inactive)	–
O=C(COc1ccc(Cl)cc1)Nc1ccc2oc(=O)ccc2c1	3.91% (inactive)	–
COc1ccc(C(=O)CCc2ccccc2O)c(OC)c1	5.83% (inactive)	–
CC1C(=O)C(C)C(c2ccc(O)cc2)NC1c1ccc(O)cc1 (centres undefined)	-17.5% (inactive)	–

Compound	activity change, negative = growth inhibition	Potency
COc1cc(SC)ccc1C(=O)NNC(=O)C1COc2ccccc2O1 (centres undefined)	4.8% (inactive)	–
Nc1ccc(C(=O)Nc2ccccc2N)cc1	–	2.37 µM (active) and 5.8 µM (active)
O=C(CSCc1c(F)cccc1Cl)NCC1CCCO1 (centres undefined)	-10.4% (inactive)	–
Cc1ccc(S(=O)(=O)N(CC(O)CN2CCCCC2)c2cccc([N+](=O)[O-])c2)cc1 (centres undefined)	3.37% (inactive)	–
Cc1ccc2c(=O)cc(C(=O)NCCc3ccc(S(N)(=O)=O)cc3)oc2c1C	5.84% (inactive)	–
CCOc1ccc(C(CC(=O)O)NC(=O)Cc2ccccc2)cc1OC (centres undefined)	9.07% (inactive)	–
CCOc1ccc(N(CC(=O)NCc2ccc(OC)cc2)S(=O)(=O)c2c(C)noc2C)cc1	1.59% (inactive)	–
CCCNC(=O)c1ccc(N2CCC3(CC2)CC(c2ccc(Cl)cc2)=NO3)c([N+](=O)[O-])c1	–	23.1 µM (active)
O=C1CCN(C(=S)NCCc2ccccc2)CC1	0.277% (inactive)	–
CC(NC(=O)CNC(=O)Cc1cccc2ccccc12)c1ccc(S(N)(=O)=O)cc1 (centres undefined)	33.9% (inactive)	–
CS(=O)(=O)C1=NN2C(=N)/C(=C\c3ccc(OCCOc4ccccc4)cc3)C(=O)N=C2S1	16% (inactive)	–
CCOC(=O)C1=C(c2ccccc2)NC(=O)NC1c1cc(OC)c(OC)cc1OC (centres undefined)	3.86% (inactive)	–
CC(C)c1ccc(NC(=O)Cn2nnc(C(=O)NCCc3ccccc3)c2N)cc1	9.46% (inactive)	–
O=C(N[C@@H](Cc1ccccc1)C(=O)OCc1ccccc1)c1nc[nH]c1C(=O)NC1CCNCC1	10.2% (inactive)	–
CC1CN(Cc2ccco2)C(=S)N(c2ccccc2)C1=O (centres undefined)	0.62% (inactive)	–
C=CCC(NC(=O)Cc1ccccc1)C(=O)NCCC (centres undefined)	-4.46% (inactive)	–
CCCn1nc2cc(C(=O)NCc3ccccc3)ccc2c1OCC	-13.4% (inactive)	–
Cc1cccc(C(=O)NCC(=O)OCC(=O)N(C)CC(=O)Nc2ccccc2Cl)c1	-4.27% (inactive)	–
CCCS(=O)(=O)N1CCCC(C(=O)N2CCN(c3ccccc3)CC2)C1 (centres undefined)	-5.02% (inactive)	–
CCCCc1nc(NCCN)c(C#N)c2c1CSC(C)(C)C2	–	20.6 µM (active)
CCN(CC(=O)Nc1ccc(S(=O)(=O)N2CCCC2)cc1)CC(=O)Nc1cccc(OC)c1	-0.0362% (inactive)	–
CCCCNC(=O)OC1CC2CC1[C@H]1CCCCN1C2=O (some centres undefined)	3.61% (inactive)	–
CCOC(=O)CSc1nc2ccc(C)cc2[nH]1	-1.71% (inactive)	–
Cc1cc2nc(C)n(CCCNC(=O)Nc3ccccc3)c2cc1C	-18.6% (inactive)	–
Cc1cc(C)c2c(Cn3ccnc3)cc(=O)oc2c1	13.7% (inactive)	–
CC(=O)N1CCCc2ccc(NS(=O)(=O)c3ccc(F)cc3F)cc21	3.45% (inactive)	–

Compound	activity change, negative = growth inhibition	Potency
CC(=O)Nc1sc2c(c1C(c1cccc(F)c1)N1CCN(CCO)CC1)CCCC2 (centres undefined)	–	23.1 µM (active)
CCOC(=O)C1CCN(S(=O)(=O)c2c(C)noc2C)CC1	-0.368% (inactive)	–
CC1(C)Cc2c(sc(NC(=O)C(=O)N3CCOCC3)c2C#N)CO1	–	20.6 µM (active)
Cc1ccc(Cn2cc(CCC(=O)NCc3ccc(OC(C)C)cc3)c3ccccc32)cc1	–	23.1 µM (active)
CC1CC(C)CN(CCOc2cccc3ccccc23)C1 (centres undefined)	-22.3% (inactive)	–
CC(C)(C)c1ccc(C(=O)Nc2ccc3c(c2)CCCN3C(=O)c2cccs2)cc1	–	5.8 µM (active)
O=C(NCC(=O)N1CCN(c2ccccc2O)CC1)c1ccc2ccccc2c1	–	18.4 µM (active)
COc1cc(/C=N/Nc2nc3ccccc3s2)ccc1O	–	1.46 µM (active)
CCOc1ccc(S(=O)(=O)c2cn(Cc3ccccc3)c3ccc(OCC)cc3c2=O)cc1	–	13 µM (active)
CC(C)(Oc1ccc(Cl)cc1)C(=O)OCC(=O)NCCc1ccc(S(N)(=O)=O)cc1	-16.8% (inactive)	–
C/C(=N\NC(N)=S)c1ccncc1	-2.26% (inactive)	–
COc1cccc(-c2ccc3c(c2)N(Cc2ccccc2OC)C(=O)C(C)S3)c1 (centres undefined)	–	25.9 µM (active)
NC(Cc1ccc(F)cc1)c1csc(Nc2nncc3ccccc23)n1 (centres undefined)	–	4.11 µM (active)
CS(=O)(=O)c1ccc(Cl)c(NC(=O)COC(=O)c2cccc(S(=O)(=O)N3CCCC3)c2)c1	-20.5% (inactive)	–
COC(=O)c1ccc(NC(=O)c2cc(S(=O)(=O)N3CCC(C)CC3)cn2C)cc1	2.23% (inactive)	–
CC(=O)Nc1ccc(NC(=O)CCCNC(=O)c2ccc(Cl)cc2)cc1	-1.54% (inactive)	–
Cc1ccsc1C(=O)OCC(=O)NCCc1ccccc1	-7.87% (inactive)	–
CCC(=O)N1CCc2cc(Br)c(S(=O)(=O)NCCN3CCCCC3CC)cc21 (centres undefined)	-4.35% (inactive)	–
COc1cc(OC)cc(-c2c(-c3cccs3)c3cc(-c4ccc(OC)nc4)ccc3n2C)c1	–	20.6 µM (active)
COc1ccc(CCNc2ncnc3sc(C(=O)N4CCCC4)c(C)c23)cc1OC	3.59% [at 9.04 µM] (inactive)	–
O=C(NCCCn1ccnc1)c1ccccc1F	12% (inactive)	–
NNC(=O)CSc1nnc(-c2ccccc2)n1-c1ccccc1	-1.97% (inactive)	–
Cc1ccc2cccc([N+](=O)[O-])c2n1	3.55% (inactive)	–
CC1(C)CN(c2ccc(-c3ccnc4ncnn34)cc2)C1=O	-8.25% (inactive)	–
CCc1nc2ccc(C(=O)N3CCN(S(=O)(=O)CC)CC3)cn2c1N(C=O)CCC(C)C	-12.8% (inactive)	–
CCCCCn1c(CCNC(=O)c2ccc(F)cc2)nc2ccccc21	–	23.1 µM (active)

Compound	activity change, negative = growth inhibition	Potency
COc1ccc(-c2csc(NC(=O)c3ccc(N4C(=O)CCC4=O)cc3)n2)cc1OC	-0.306% (inactive)	–
COc1ccc(OC)c(S(=O)(=O)N2CCCC(C(=O)NCCc3ccccc3)C2)c1 (centres undefined)	-18.8% (inactive)	–
C[C@H](CO)N1C[C@H](C)[C@@H](CN(C)C(=O)NC2CCCCC2)Oc2ccc(NC(=O)c3ccncc3)cc2C1=O	6.58% (inactive)	–
CN(C(=O)CN(CCO)CC(=O)N(C)C(C)(C)Cc1ccccc1)C(C)(C)Cc1ccccc1	–	inactive and 3.66 µM (active)
O=C1c2ccccc2S(=O)(=O)c2cc(N3CCN(c4ccccn4)CC3)ccc21	-14.1% (inactive)	–
CCC1(CC)NC(=O)N(CC(=O)OCC(=O)Nc2ccc(C(F)(F)F)cc2)C1=O	-5.2% (inactive)	–
CCOC(=O)c1sc(NC(=O)/C=C/c2ccc(C(C)C)cc2)c(C(=O)OCC)c1C	5.17% (inactive)	–
O=C(c1cccs1)N(Cc1cc2ccccc2[nH]c1=O)CC1CCCO1 (centres undefined)	12.6% (inactive)	–
CC1(C(=O)NS(=O)(=O)c2ccc(C#N)cc2)CCN1C(=O)c1ccc(C2CCCCC2)cc1 (centres undefined)	-41.5% (inactive)	–
CCN(CC)CCNS(=O)(=O)c1ccc(/C=C/C(=O)O)cc1	-6.79% (inactive)	–
O=C1CC(=O)Nc2cc(S(=O)(=O)N3CCN(c4cccc(C(F)(F)F)c4)CC3)ccc2N1	5.71% (inactive)	–
CCc1ccc(CN2C(=O)c3ccccc3C2C(=O)NCC2CCCO2)cc1 (centres undefined)	6.59% (inactive)	–
Cc1cc(NC(=O)CCC2COc3ccccc3O2)no1 (centres undefined)	-7.12% (inactive)	–
Cc1c(C(=O)Nc2cccc(Cl)c2)cn2c(nc3ccccc32)c1C#N	–	16.4 µM (active)
OCCN1CCN(c2ncnc3c2ncn3[C@H]2CN(Cc3ccco3)C[C@@H](CO)O2)CC1	-19.2% (inactive)	–
Cc1ccc(C)c(N2CCN(C(=O)CN3C(=O)COc4ccc(S(=O)(=O)N5CCCCCC5)cc43)CC2)c1	–	16.4 µM (active)
O=C(Nc1ccncc1)c1ccc(Cl)c([N+](=O)[O-])c1	–	11.6 µM (active)
Cc1ccc(C(=O)NNC(=O)c2ccncc2)cc1S(=O)(=O)N1CCCCC1	–	inactive
COC(=O)C1C(=O)NCC1c1ccc(OC)cc1 (centres undefined)	-2.03% (inactive)	–
Cc1noc(C)c1S(=O)(=O)N(C)C[C@H]1Oc2c(NC(=O)Nc3ccc4c(c3)OCO4)cccc2C(=O)N([C@H](C)CO)C[C@@H]1C	-4.03% (inactive)	–
Nc1ncnc2nnsc12	-10.5% (inactive)	–
Cc1ccc(-c2csc(C(C#N)=C(O)CN3CCN(C(=O)c4ccco4)CC3)n2)cc1	10.4% (inactive)	–
COc1ccc(-c2ccc(=O)n(CC(=O)Nc3ccc(Br)cc3F)n2)cc1	-8.26% (inactive)	–
Cc1ccc(Cc2c(-c3ccco3)nc3ccc(Cl)cn23)cc1	–	8.2 µM (active)
CCN(CC)CCn1c2c(c(SCC(=O)Nc3ccc(C(C)C)cc3)nc1=O)CCC2	-2.66% (inactive)	–
CN(Cc1ccc2nsnc2c1)Cc1nc(Cc2cccc(F)c2)no1	9.94% (inactive)	–

Reference: PubChem BioAssay AID686979 (National Center for Advancing Translational Sciences (NCATS), 2013)
